Most compounds without a hit are left out; they make up all but 4.7% or so of the library.
ATG4B inh: blocks human ATG4B protease cleavage of LC3 substrate | Q9Y4P1 | ATG4B cleavage of LC3-PLA2, NBD-HPC fluorescence, 1 h | inhibition, % at 8.33 µM | 340,000 tested, 0.51% active | AID 504462; in the data active = inhibition above about 40%
Target sequence (Q9Y4P1 whole entry, looked up): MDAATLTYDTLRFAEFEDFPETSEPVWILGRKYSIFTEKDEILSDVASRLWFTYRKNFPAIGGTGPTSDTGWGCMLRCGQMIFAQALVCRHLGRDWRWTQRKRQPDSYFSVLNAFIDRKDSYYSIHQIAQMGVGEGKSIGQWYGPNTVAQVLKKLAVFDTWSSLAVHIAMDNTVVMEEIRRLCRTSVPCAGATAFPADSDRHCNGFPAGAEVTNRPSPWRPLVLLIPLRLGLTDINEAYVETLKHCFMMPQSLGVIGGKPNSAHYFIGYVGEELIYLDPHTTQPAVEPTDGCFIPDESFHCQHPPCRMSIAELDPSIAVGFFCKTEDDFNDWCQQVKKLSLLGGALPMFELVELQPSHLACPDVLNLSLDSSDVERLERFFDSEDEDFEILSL
tim10-1 inh: tim10-1 yeast growth inhibition. S. cerevisiae tim10-1 ts strain growth, BacTiter-Glo, 24 h. inhibition, % at 20 µM. 330,000 tested, 2.2% active;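 active = inhibition of at least 40%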;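 note: mutant grown at 25 °C; 0% = DMSO wells with yeast and 100% = wells holding no yeast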
TIM10 inh: growth inhibitors of TIM10 yeast strain; S. cerevisiae TIM10 strain growth, BacTiter-Glo luminescence, 24 h; inhibition, % at 10 µM; 330,000 tested, 1.4% active; AID 463195;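 active = inhibition of 40% or more at the single tested concentration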;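 note: wild-type TIM10 isogenic control strain grown at permissive 25 °C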
tim23-1 inh: inhibits growth of tim23-1 mutant yeast | S. cerevisiae tim23-1 growth, BacTiter-Glo luminescence, 24 h | inhibition, % at 20 µM | 330,000 tested, 1.3% active | AID 463212;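 active = growth inhibition of the mutant yeast at or above 50%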;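 note: temperature-sensitive mutant grown at 25 °C; plate controls were DMSO-treated mutant yeast for no effect and medium wells lacking yeast for full effect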
SKKanGAS inh: blocks kanamycin growth of S. pyogenes SKKanGAS strain | BacTiter-Glo, 6 h | inhibition, % at 7.5 µM | 300,000 tested, 1.3% active | AID 1662;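 active = mean replicate score, as percent of positive control median, at least 50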;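 note: strain carries kanamycin resistance gene driven by streptokinase promoter and grows in 40 µg/ml kanamycin; loss of luminescence reflects streptokinase promoter inhibition or plain growth inhibition; 0% = median of DMSO wells and 100% = positive control at its reference dose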
PfHsp90 yeast 2: growth inhibition of yeast expressing Plasmodium Hsp90. inhibition, % at 9.4 µM. S. cerevisiae expressing PfHsp90, BacTiter-Glo ATP, 48 h; yeast lacking PDR1 and PDR3 efflux regulators. 310,000 tested, 0.32% active. AID 504621;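 active = every replicate shows inhibition above about 80%, whatever the replicate mean, limit read from the data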;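 note: 0% = DMSO neutral controls and 100% = 20 µM radicicol positive controls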
ATG4B conf: confirmation of human ATG4B inhibitors; ATG4B protease fluorescent substrate cleavage assay; shares compounds with ATG4B inh; inhibition, % at 8.33 µM; AID 504757; 320 tested, 92% active; in the data active = inhibition above about 39%
PLA2 ctr: PLA2 (human) inhibition in ATG4B counter-screen; shares compounds with ATG4B inh; purified PLA2, NBD-C6-HPC fluorescence, 45 min; inhibition, % at 8.33 µM; 1,600 tested, 66% active; AID 588402; in the data active = inhibition above about 50%
Target sequence (P04054 whole entry, looked up): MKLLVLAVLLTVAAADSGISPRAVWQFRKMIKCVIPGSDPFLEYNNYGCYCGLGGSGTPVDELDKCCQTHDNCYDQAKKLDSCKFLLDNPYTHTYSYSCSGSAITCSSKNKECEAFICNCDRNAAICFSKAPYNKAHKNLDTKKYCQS
Starred values were filed as active, the others as inactive.

For COC(=O)c1cccc(NC(=S)Nc2cccc(Cl)c2Cl)c1 the results were ATG4B inh 44*, tim10-1 inh 9, TIM10 inh 10, tim23-1 inh 7, SKKanGAS inh 6, PfHsp90 yeast 2 -13 and PLA2 ctr 48.
Screening Cc1ccc(OCc2nnc(SCC(=O)c3cccs3)n2-c2ccccc2)cc1C returned ATG4B inh 62*, tim10-1 inh 18, TIM10 inh 5, tim23-1 inh 1, SKKanGAS inh 3, PfHsp90 yeast 2 12 and PLA2 ctr 78*.
Screening O=C(NC(=S)NCCC1=CCCCC1)c1ccc(Br)o1 returned ATG4B inh 40*, tim10-1 inh 29, TIM10 inh -8, tim23-1 inh 20, SKKanGAS inh 23, PfHsp90 yeast 2 -3, ATG4B conf 62* and PLA2 ctr 36.
Screening COc1ccc(-n2nc3c(N4CCC(C(=O)N5CCC(C)CC5)CC4)nnc(C)c3c2C)cc1 returned ATG4B inh 68*, tim10-1 inh 8, TIM10 inh 7, tim23-1 inh 1, SKKanGAS inh 0, PfHsp90 yeast 2 25 and PLA2 ctr 75*.
`CC(=O)Nc1ccc(NC(=O)C2CC(=O)N(c3cccc(Cl)c3)C2)cc1` (stereo unspecified) gave ATG4B inh -4, tim10-1 inh 6, TIM10 inh 3, tim23-1 inh 9, SKKanGAS inh -9 and PfHsp90 yeast 2 -22.
For N/C(=N\OC(=O)N1CCOCC1)c1ccccc1 the results were ATG4B inh -3, tim10-1 inh -10, TIM10 inh 11, tim23-1 inh 13, SKKanGAS inh 2 and PfHsp90 yeast 2 24.
`CCCCN1C(=O)/C(=C/C=C2\SCCN2C)SC1=S` gave ATG4B inh 73*, tim10-1 inh 21, TIM10 inh 9, tim23-1 inh 33, SKKanGAS inh -7, PfHsp90 yeast 2 14 and PLA2 ctr 80*.
Screening CC(=O)c1c(C)n(-c2ccccc2)c2ccc(OCC(N)=O)cc12 returned ATG4B inh 47*, tim10-1 inh 27, TIM10 inh 5, tim23-1 inh -11, SKKanGAS inh -3, PfHsp90 yeast 2 -2 and PLA2 ctr 52*.
Screening CC(C)c1ccccc1OCC(=O)NC1CCCc2ccccc21 (stereo unspecified) returned ATG4B inh 48*, tim10-1 inh 17, TIM10 inh 7, tim23-1 inh 12, SKKanGAS inh inconclusive, PfHsp90 yeast 2 -12, ATG4B conf 65* and PLA2 ctr 45.
For COc1ccc(OCc2n(CC(=O)OC3CC(C)CCC3C(C)C)c3ccccc3[n+]2C)cc1 (stereo unspecified) the results were ATG4B inh 19, tim10-1 inh 15, TIM10 inh 28, tim23-1 inh 34, SKKanGAS inh 12 and PfHsp90 yeast 2 -12.
Screening O=C(O)c1ccc(C[n+]2c(-c3ccccc3)csc2Nc2ccccc2)cc1 returned ATG4B inh 42*, tim10-1 inh 36, TIM10 inh 34, tim23-1 inh 25, SKKanGAS inh 8, PfHsp90 yeast 2 8, ATG4B conf 84* and PLA2 ctr 17.
For CC1C(=O)CCCCCCCCCC2C1(N1CCOCC1)CS2(=O)=O (stereo unspecified) the results were ATG4B inh -9, tim10-1 inh 26, TIM10 inh 20, tim23-1 inh 23 and SKKanGAS inh 6.
CCCCn1c2ccccc2c2cc(CC(N)=O)ccc21 was read as ATG4B inh 62*, tim10-1 inh 16, TIM10 inh 11, tim23-1 inh 30, SKKanGAS inh -4, PfHsp90 yeast 2 -7 and PLA2 ctr 74*.
`Cc1ccccc1S(=O)(=O)c1c(C)cc(C)n(C)c1=O` gave ATG4B inh -9, tim10-1 inh -10, TIM10 inh -15, tim23-1 inh 6, SKKanGAS inh 3 and PfHsp90 yeast 2 27.
For NS(=O)(=O)c1cc(C(=O)NC2CCSc3ccccc32)ccc1Cl (stereo unspecified) the results were ATG4B inh 54*, tim10-1 inh 5, TIM10 inh 12, tim23-1 inh 5, SKKanGAS inh 23, PfHsp90 yeast 2 -16, ATG4B conf 43* and PLA2 ctr 25.
For CC(C)c1ccc(C2NC(=O)c3ccccc3O2)cc1 (stereo unspecified) the results were ATG4B inh 41*, tim10-1 inh -14, TIM10 inh 19, tim23-1 inh 32, SKKanGAS inh 2, PfHsp90 yeast 2 28 and PLA2 ctr 40.
`COc1ccc(C2CC(=O)Nc3cc(OC)c(OC)cc32)cc1Br` (stereo unspecified) gave ATG4B inh 1, tim10-1 inh 9, TIM10 inh 3, tim23-1 inh 18, SKKanGAS inh -4 and PfHsp90 yeast 2 7.
For Cc1ccc(C(=O)CC(=O)c2cc(Cl)ccc2O)cc1 the results were ATG4B inh 46*, tim10-1 inh 29, TIM10 inh 24, tim23-1 inh 22, SKKanGAS inh 126*, PfHsp90 yeast 2 -9, ATG4B conf 72* and PLA2 ctr 47.
`FC(F)(F)c1cc(-c2ccco2)nc(NCc2ccccc2)n1` gave ATG4B inh 37, tim10-1 inh 10, TIM10 inh -6, tim23-1 inh 22 and SKKanGAS inh 5.
COc1c(C)cc(Br)cc1C(=O)Nc1ccc(C)cc1[N+](=O)[O-] was read as ATG4B inh 42*, tim10-1 inh 12, TIM10 inh 5, tim23-1 inh 9, SKKanGAS inh 1, PfHsp90 yeast 2 -1 and PLA2 ctr -19.
Screening Cc1cccc(NC(=O)/C=C/c2ccc([N+](=O)[O-])s2)c1 returned ATG4B inh -7, SKKanGAS inh 11 and PfHsp90 yeast 2 0.
For Cc1cc2c(=O)n(CC(=O)N3CCN(c4ccc(F)cc4)CC3)cnc2s1 the results were ATG4B inh -2, tim10-1 inh -23, TIM10 inh -12, tim23-1 inh 2, SKKanGAS inh 2 and PfHsp90 yeast 2 14.
Screening NC(=O)c1ccc(NC(=S)NCc2ccco2)cc1 returned ATG4B inh -5, tim10-1 inh -6, TIM10 inh 4, tim23-1 inh 3, SKKanGAS inh 3 and PfHsp90 yeast 2 -18.
O=C(CCn1c2c(c3ccccc31)CCCC2)NNC(=O)c1ccc(Cl)c([N+](=O)[O-])c1 was read as ATG4B inh 52*, tim10-1 inh 2, TIM10 inh -8, tim23-1 inh -4, SKKanGAS inh 7, PfHsp90 yeast 2 20 and PLA2 ctr 61*.

Source: PubChem (several laboratories)
